# pCIP destab: compounds decreasing mouse p/CIP protein stability | F442A p/CIP-EGFP cells, EGFP fluorescence, 16 h | decrease of EGFP signal, % at 10 µM | 0.01% of 290,000 active | AID 1984;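 active means EGFP signal decrease of at least 30% at 10 µM or well 3 SD below plate mean, unless failing retest; inactive means the rest, including hits failing retest or dose response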
# Target sequence (Q05BA5 1-1403): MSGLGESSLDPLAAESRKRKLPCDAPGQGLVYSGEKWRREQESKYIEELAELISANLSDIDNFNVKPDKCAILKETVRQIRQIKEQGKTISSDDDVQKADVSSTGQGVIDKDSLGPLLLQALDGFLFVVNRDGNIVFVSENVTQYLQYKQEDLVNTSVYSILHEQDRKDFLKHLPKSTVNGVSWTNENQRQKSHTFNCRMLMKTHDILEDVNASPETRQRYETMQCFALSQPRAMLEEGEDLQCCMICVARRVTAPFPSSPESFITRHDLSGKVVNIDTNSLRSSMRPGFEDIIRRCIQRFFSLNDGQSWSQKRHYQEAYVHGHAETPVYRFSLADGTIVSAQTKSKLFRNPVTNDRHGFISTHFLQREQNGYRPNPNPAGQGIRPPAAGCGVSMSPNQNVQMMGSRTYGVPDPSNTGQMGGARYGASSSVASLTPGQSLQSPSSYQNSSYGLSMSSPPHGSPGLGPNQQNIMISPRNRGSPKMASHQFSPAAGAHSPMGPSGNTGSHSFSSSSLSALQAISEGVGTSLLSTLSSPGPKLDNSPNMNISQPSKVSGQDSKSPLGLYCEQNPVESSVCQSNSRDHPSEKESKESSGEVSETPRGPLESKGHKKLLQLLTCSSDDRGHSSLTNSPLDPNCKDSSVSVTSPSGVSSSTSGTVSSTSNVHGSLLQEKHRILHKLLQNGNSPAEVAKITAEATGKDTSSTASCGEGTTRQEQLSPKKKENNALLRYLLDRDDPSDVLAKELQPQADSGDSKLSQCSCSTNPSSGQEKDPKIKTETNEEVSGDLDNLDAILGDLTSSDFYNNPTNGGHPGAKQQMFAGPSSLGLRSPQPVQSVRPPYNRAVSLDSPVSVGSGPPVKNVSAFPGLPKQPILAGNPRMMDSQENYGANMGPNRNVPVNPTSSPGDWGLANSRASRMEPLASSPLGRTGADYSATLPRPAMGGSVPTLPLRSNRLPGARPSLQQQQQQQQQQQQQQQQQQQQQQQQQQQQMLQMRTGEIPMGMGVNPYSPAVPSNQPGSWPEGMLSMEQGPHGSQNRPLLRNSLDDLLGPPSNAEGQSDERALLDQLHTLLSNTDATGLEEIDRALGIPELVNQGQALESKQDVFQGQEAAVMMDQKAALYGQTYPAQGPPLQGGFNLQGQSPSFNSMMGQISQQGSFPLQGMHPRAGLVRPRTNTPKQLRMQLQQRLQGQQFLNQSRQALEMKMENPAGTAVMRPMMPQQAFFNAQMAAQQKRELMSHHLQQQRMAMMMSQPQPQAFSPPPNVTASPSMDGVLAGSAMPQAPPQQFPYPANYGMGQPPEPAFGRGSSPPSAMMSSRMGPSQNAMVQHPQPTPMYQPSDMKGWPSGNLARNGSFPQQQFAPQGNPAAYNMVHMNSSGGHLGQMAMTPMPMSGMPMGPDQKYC
# NALP1 inh: inhibitors of NALP1 inflammasome in yeast. S. cerevisiae NALP1/ASC/caspase-1 growth, X-gal OD620, 72 h. inhibition, % at 10 µM. 0.61% of 280,000 active; in the data active means inhibition mostly above about 24%, no sharp cut-off; inactive means mostly below about 32%
# Hsp70 act: Hsp70 transcriptional activation, primary screen | HeLa Hsp70 promoter luciferase reporter, luminescence; scaled: vehicle 0, proteasome-inhibitor control 100% | activation, % at 10 µM | 0.04% of 200,000 active | AID 1203;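 active means activation above the mean across all tested compounds plus 3 SD, cutoff set per campaign, cut at about 5.5% in these data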;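 further: 100% = MG132 at 30 µM as the positive control and 0% = DMSO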
# HSP90 refold inh: blocks HSP90-mediated luciferase refolding in reticulocyte lysate; Rabbit reticulocyte lysate, luciferase refolding luminescence, 3 h; inhibition, % at 5.6 µM; 0.91% of 290,000 active; AID 1789;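 active means inhibition above the screen-wide mean plus 3 SD, computed separately per campaign, cut at about 16% in these data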;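 further: 0% = DMSO wells and 100% = 60 µM geldanamycin wells; inhibitors lower the luminescence because luciferase stays unfolded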
# HSF1 inhib: HSF1 inhibition; 0.77% of 300,000 active; AID 2098; activity change, negative = inhibition, % at 7.5 µM (by protocol); NIH3T3-HGL HSE-luciferase, MG132-induced, luminescence 8 h; hits give low values;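 active means more than half of replicate wells show activity change below -50%, luminescence cut by over half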;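 further: luciferase reports HSF-1 transcriptional activity via heat shock element; 0% = median of DMSO wells and -100% = zero luminescence signal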
# HSF-1 act: increases HSF-1 driven luciferase reporter signal | activation, % at 9 µM | NIH3T3-HGL HSF-1 luciferase reporter, MG132, 8 h; 100% = twice DMSO control signal | 1.7% of 300,000 active | AID 504408;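 active means mean replicate activation of at least 50% with a set share of replicates each reaching 50%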;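 further: 0% = median of the neutral control wells and 100% = twice that signal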
# * marks the source's active call; other numbers are inactive results; ? = inconclusive; / = not tested or not shown. Compounds with a hit are over-represented: about 3.8% of the library has one in this group of screens.
SMILES,pCIP destab,NALP1 inh,Hsp70 act,HSP90 refold inh,HSF1 inhib,HSF-1 act
CC(=O)Nc1ccc(S(=O)(=O)NC2CCS(=O)(=O)C2)cc1Cl (stereo not drawn),3,15,/,0,-7,-23
COc1ccc(C2=NN(C(=O)CN3CCCC3)C(c3ccc(OC)cc3)C2)cc1 (stereo not drawn),-2,7,/,-1,33,55*
Clc1c(-c2ccccc2)nnn1-c1ccccc1,7,26,0,-3,41,75*
O=C(Cc1ccc(Cl)cc1)Nc1ccccc1C(=O)N1CCCCC1,-12,-19,/,1,-1,3
Clc1ccc(-n2c(SC/C=C/c3ccccc3)nnc2-c2cccnc2)cc1,12,11,0,6,38,69*
CC1CC(=O)N(CC(=O)NCc2ccco2)c2ccccc2S1 (stereo not drawn),-5,5,0,10,31,61*
Cc1ccc(C(=O)N/C(=C/c2ccc(C(C)C)cc2)C(=O)NCCCN2CCOCC2)cc1,0,8,/,-1,-6,0
COc1ccc(NC(C)=O)cc1NC(=O)c1ccc2ccccc2c1,-2,3,0,-4,6,9
Cc1cccc(-c2cc(C(=O)Nc3ccncc3)c3ccccc3n2)c1,1,8,/,-3,50,63*
Cc1cc(NC(=O)c2ccc([N+](=O)[O-])cc2)n(CCC#N)n1,-10,12,/,-1,-5,0
Cn1c(CNc2ccc(Br)cc2)nc2ccccc21,0,-2,/,-4,80,115*
O=C(CCCSc1nc2ccccc2[nH]1)N1CCN(c2ccc([N+](=O)[O-])cc2)CC1,-3,-8,0,5,23,73*
CC(CSc1nc2ccccc2s1)Cn1c(N2CCCC2)nc2c1c(=O)[nH]c(=O)n2C (stereo not drawn),7,36,0,0,22,56*
Cc1ccc(C(C)C)c(OCC(=O)Nc2ccccc2N2CCN(C)CC2)c1,-12,27*,0,1,18,48
COc1ccc(-c2nn(-c3ccccc3)cc2C(=O)NC2CCC(C)CC2)cc1 (stereo not drawn),/,/,/,/,-4,3
O/N=C/c1ccc(OCc2ccccc2)c(Br)c1,-3,16,0,0,47,66*
COc1ccc(C(=O)C2CCCN(S(=O)(=O)c3ccccc3F)C2)c(C)c1 (stereo not drawn),0,16,/,1,-77*,-84
COc1ccc(Nc2nc(N)nc(CCl)n2)cc1,-4,19,/,2,-27,-24
Cc1c(/C(O)=C2\C(=O)C(=O)N(CCN(C)C)C2c2cccnc2)cnn1-c1ccccc1 (stereo not drawn),1,13,0,3,/,/
O=C(Cn1cc(Cl)ccc1=O)c1ccc(Cl)cc1,-15,26,0,2,5,5
CCN1CCN(Cc2ccc(NC(=O)Nc3ccc(OC)cc3)cc2)CC1,6,23,0,-3,-1,15
O=C(Nc1nc(-c2nc3ccccc3s2)cs1)C1CC1,10,/,0,-7,34,67*
COc1cc(NCCC(=O)c2cccs2)c(OC)cc1Cl,7,9,0,4,0,9
COc1ccc(C(=O)C2CCCN(Cc3c[nH]c4ccccc34)C2)c(OC)c1 (stereo not drawn),-8,28*,0,5,-5,12
CC(=O)Nc1nnc(SCC(=O)c2ccc(F)cc2)s1,2,-27,0,2,92,104*
SMILES,pCIP destab,NALP1 inh,Hsp70 act,HSP90 refold inh,HSF1 inhib,HSF-1 act
CS(=O)(=O)c1ccc(C(=O)OCC(=O)NC23CC4CC(CC(C4)C2)C3)cc1[N+](=O)[O-],-1,/,0,1,26,51*
COc1ccc(Nc2nc(-c3ccncc3)nc3ccccc23)cc1,-28,37*,/,0,-8,-9
COc1ccc(C)cc1NC(=O)c1ccc(S(=O)(=O)N2CCCCC2)cc1,-12,13,/,4,2,12
O=C(NC(=S)Nc1nc2ccc(F)cc2s1)c1ccco1,2,24,0,2,48,89*
Fc1ccccc1Cn1nnc(-c2ccc3c(c2)OCO3)n1,1,18,0,-1,52,83*
COc1ccccc1C(=O)NC1CCSc2ccccc21 (stereo not drawn),-7,5,/,-1,17,63*
C/C(=N\NS(=O)(=O)c1ccccc1)c1ccc2c(c1)OCCO2,10,20,0,-4,-56*,-67
CN(CC(=O)Nc1cccc(F)c1)CC(=O)Nc1cccc(S(=O)(=O)N2CCCCCC2)c1,-11,-8,/,2,15,38
Nc1nc(NCCO)nc(NC2CCCCC2)c1[N+](=O)[O-],-3,14,/,-2,-69*,-73
COc1cccc(CN2CC(C(=O)NCCc3ccc(C)o3)CCC2=O)c1 (stereo not drawn),-16,3,/,-2,-4,-5
CCOc1ccc(S(=O)(=O)N(CC(=O)NCC2CCCO2)c2ccc(F)cc2)cc1 (stereo not drawn),5,6,/,-2,2,21
O=C1C=Cc2ccccc2/C1=C/c1[nH]c(=O)[nH]c1O,8,7,/,-1,0,13
Cn1nnnc1SC1CC(=O)N(c2ccccc2)C1=O (stereo not drawn),-3,32,0,1,1,13
COc1cc(Br)cc(/C=C/c2ccc3cccc(O)c3n2)c1O,-6,15,/,1,63,85*
Cc1cc(C)c(S(C)(=O)=O)c(Oc2cccc(Cl)c2)n1,-14,31,0,2,1,-11
O=C1CSC(=S)N1c1cccc(O)c1,-6,96*,/,-3,4,18
Cc1ccc(OCCCCN2CCCCC2)c(C)c1,-3,14,/,5,5,3
COC(=O)CN(C)C(=O)c1ccc(OC2CCN(S(=O)(=O)N(C)C)CC2)cc1,11,7,/,1,0,7
CC(=O)Nc1ccc(/C(C)=N/NS(=O)(=O)c2ccccc2)cc1,-3,12,0,-3,-27,-32
CC(C)(C)OC(=O)N1CSC[C@H]1C(=O)NC[C@H](CC(=O)O)c1ccc(Cl)cc1,-4,2,/,-2,39,82*
COc1ccccc1Nc1nc(-c2sc(NC(=O)C(C)(C)C)nc2C)cs1,-9,-19,0,2,1,5
O=C(/C=C/c1c(Cl)cccc1Cl)Nc1ccncc1,-1,-27,0,1,37,?
COc1ccc(CNC(=O)C2CCC(=O)N(CCCN3CCCC3=O)C2)cc1 (stereo not drawn),-8,-1,/,-4,-5,-11
O=S(=O)(Nc1ncccn1)c1ccc(NC(=S)Nc2ccc(Cl)cc2)cc1,5,18,/,2,20,56*
Cc1cccc(OCc2nnc(SCC(=O)N(C(C)C)C(C)C)n2Cc2ccco2)c1C,4,6,0,0,37,60*
CCOc1cc(C(=S)N2CCOCC2)ccc1OS(=O)(=O)c1ccc(OC)cc1,-10,16,/,4,-78*,-83
COc1ccccc1C(=O)NNC(=O)c1ccccc1[N+](=O)[O-],2,15,0,4,-3,8

# Compound activity as filed in PubChem BioAssay.
